A number with no mark means an inactive call. The source made the active and inactive calls. Calls come from the whole dose curve; as a rule, active = well fitted curve in the direction sought with a large enough effect in the repeat runs; inconclusive = weak or mixed curves; inactive = flat fitted curve, though single readings scatter.
Assay: qHTS assay to test for compound auto fluorescence at 460 nm (blue) in HEK293 cells (AID 720678)
Details: blue autofluorescence 405/460 nm; series mostly up to 91.3 µM; fluorescence, % of triamterene: at the top concentration
Procedure, shortened: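 Triamterene serves as the blue fluorophore standard. Compound signal at 405/460 nm is read in HEK293 wells (2,000 cells, 10% dialyzed FBS) after overnight treatment at 37C.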
% is set by controls: 0 for no effect and ±100 for the full control effect.

In order of falling “fluorescence, % of triamterene” value:
1. Cc1ncc([C@@H](CCCCCCc2ccc3c(n2)NCCC3)CC(=O)O)cn1  0.51%
2. O=S(=O)(O)c1cccc(S(=O)(=O)O)c1  0.0636%
3. CCCCN(CCC(=O)OCC)C(C)=O  0%
4. CCCCCCC#CC(=O)OC  -0.0099%
5. CCCCOC(=O)CCC(C)=O  -0.0131%
6. Cc1ccccc1N=C(N)N=C(N)N  -0.0324%
7. CCCCCCCCCC[N+](C)(C)[O-]  -0.0519%
8. C=CCCC(=O)O  -0.0604%
9. NC(CCC(=O)O)C(=O)O (stereo unspecified)  -0.0659%
10. O=S(=O)(O)c1cc(O)c(O)c(S(=O)(=O)O)c1  -0.0868%
11. CC[N+](CC)(CC(=O)Nc1c(C)cccc1C)Cc1ccccc1 (tested in a mixture with another compound)  -0.107%
12. C1CCC2(CCCCO2)OC1  -0.25%
13. CCCC[N+](C)(CCCC)CCCC  -0.29%

In order of rising “fluorescence, % of triamterene” value:
1. CCCCc1nc(Cl)c(CO)n1Cc1ccc(-c2ccccc2-c2nn[nH]n2)cc1  -0.236% [at 46 µM]
2. CC[N+](CC)(CC)CCOc1cccc(OCC[N+](CC)(CC)CC)c1OCC[N+](CC)(CC)CC  -0.152% [at 46 µM]
3. COc1c(N2CCNC(C)C2)c(F)cc2c(=O)c(C(=O)O)cn(C3CC3)c12 (stereo unspecified)  -0.0901% [at 46 µM]
4. CCOC(=O)OC(C)OC1=C(C(=O)Nc2ccccn2)N(C)S(=O)(=O)c2ccccc21 (stereo unspecified)  -0.0827% [at 46 µM]
5. Nc1c2c(nc3c1CCC3)CCCC2  -0.0767% [at 46 µM]
6. O=C(O)Cc1csc(-c2ccc(Cl)cc2)n1  0.0483% [at 46 µM]
7. Cc1ccc(-c2ncc(Cl)cc2-c2ccc(S(C)(=O)=O)cc2)cn1  0.118% [at 46 µM]
8. CC1=C(C/C=C(\C)CCC[C@H](C)CCC[C@H](C)CCCC(C)C)C(=O)c2ccccc2C1=O  0.144% [at 46 µM]
9. N[C@H](C(=O)O)[C@@H](O)c1ccc(O)c(O)c1  8.97% [at 46 µM]

In the case of `Cc1nc2ccc(CN(C)c3ccc(C(=O)N[C@@H](CCC(=O)O)C(=O)O)s3)cc2c(=O)[nH]1`, the outcome is reported as “inactive”.
For `N[C@@H](CCC(=O)O)C(=O)O`, the outcome was “inactive”.
In the case of `COc1ccnc(CS(=O)c2nc3cc(OC(F)F)ccc3[nH]2)c1OC` (stereo unspecified), the outcome is reported as “inactive”.

In order of rising fluorescence, % of triamterene:
1. O=C(O)c1cn(C2CC2)c2cc(N3CCNCC3)c(F)cc2c1=O  0.0142% [at 18.6 µM]
2. C[N+]12CCC(CC1)C(OC(=O)C(O)(c1ccccc1)c1ccccc1)C2 (stereo unspecified)  0.0716% [at 18.6 µM]
3. CO[C@@]1(NC(=O)C(C(=O)O)c2ccc(O)cc2)C(=O)N2C(C(=O)O)=C(CSc3nnnn3C)CO[C@@H]21 (stereo partly specified)  0.184% [at 18.6 µM]

In order of rising “fluorescence, % of triamterene” value:
1. CC(C)(N)C#N  -0.0353% [at 95.7 µM]
2. C=CC(=O)OCCCl  -0.0141% [at 95.7 µM]
3. FB(F)F  0.0137% [at 95.7 µM]

Assay: qHTS assay to test for compound auto fluorescence at 590 nm (red) in HEK293 cells (AID 720679)
Details: red autofluorescence 540/590 nm; series mostly up to 91.3 µM; fluorescence, % of fluorescent control: at the top concentration
Procedure, shortened: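 We plated HEK293 cells in 10% dialyzed FBS medium, let them adhere for 4-5 hr, then added 23 nL compound. Overnight at 37C and 5% CO2 preceded fluorescence measurement at 540/590nm.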

In order of rising “fluorescence, % of fluorescent control” value:
1. CCCCN(CCC(=O)OCC)C(C)=O  -0.899%
2. NC(CCC(=O)O)C(=O)O (stereo unspecified)  -0.735%
3. O=S(=O)(O)c1cc(O)c(O)c(S(=O)(=O)O)c1  -0.514%
4. C1CCC2(CCCCO2)OC1  -0.351%
5. C=CCCC(=O)O  -0.282%
6. CC[N+](CC)(CC(=O)Nc1c(C)cccc1C)Cc1ccccc1 (tested in a mixture with another compound)  -0.132%
7. Cc1ncc([C@@H](CCCCCCc2ccc3c(n2)NCCC3)CC(=O)O)cn1  -0.111%
8. CCCCCCCCCC[N+](C)(C)[O-]  -0.0362%
9. Cc1ccccc1N=C(N)N=C(N)N  0.0317%
10. O=C1NC(=O)C2CC=CCC12 (stereo unspecified)  0.0738%
11. O=S(=O)(O)c1cccc(S(=O)(=O)O)c1  0.268%
12. CCCCCCC#CC(=O)OC  0.357%

In order of rising “fluorescence, % of fluorescent control” value:
1. CC1=C(C/C=C(\C)CCC[C@H](C)CCC[C@H](C)CCCC(C)C)C(=O)c2ccccc2C1=O  -0.72% [at 46 µM]
2. CCOC(=O)OC(C)OC1=C(C(=O)Nc2ccccn2)N(C)S(=O)(=O)c2ccccc21 (stereo unspecified)  -0.316% [at 46 µM]
3. Nc1c2c(nc3c1CCC3)CCCC2  -0.155% [at 46 µM]
4. CCCCc1nc(Cl)c(CO)n1Cc1ccc(-c2ccccc2-c2nn[nH]n2)cc1  -0.152% [at 46 µM]
5. N[C@H](C(=O)O)[C@@H](O)c1ccc(O)c(O)c1  -0.104% [at 46 µM]
6. O=C(O)Cc1csc(-c2ccc(Cl)cc2)n1  0.0484% [at 46 µM]
7. Cc1ncc(COP(=O)(O)O)c(C=O)c1O  0.0796% [at 46 µM]
8. COc1c(N2CCNC(C)C2)c(F)cc2c(=O)c(C(=O)O)cn(C3CC3)c12 (stereo unspecified)  0.253% [at 46 µM]
9. CC[N+](CC)(CC)CCOc1cccc(OCC[N+](CC)(CC)CC)c1OCC[N+](CC)(CC)CC  0.279% [at 46 µM]
10. Cc1ccc(-c2ncc(Cl)cc2-c2ccc(S(C)(=O)=O)cc2)cn1  0.333% [at 46 µM]

With `Cc1nc2ccc(CN(C)c3ccc(C(=O)N[C@@H](CCC(=O)O)C(=O)O)s3)cc2c(=O)[nH]1` the outcome was “inactive”.
With `N[C@@H](CCC(=O)O)C(=O)O` the outcome was “inactive”.
In the case of `COc1ccnc(CS(=O)c2nc3cc(OC(F)F)ccc3[nH]2)c1OC` (stereo unspecified), the outcome is reported as “inactive”.

In order of rising fluorescence, % of fluorescent control:
1. C[N+]12CCC(CC1)C(OC(=O)C(O)(c1ccccc1)c1ccccc1)C2 (stereo unspecified)  -0.175% [at 18.6 µM]
2. O=C(O)c1cn(C2CC2)c2cc(N3CCNCC3)c(F)cc2c1=O  -0.0071% [at 18.6 µM]
3. CO[C@@]1(NC(=O)C(C(=O)O)c2ccc(O)cc2)C(=O)N2C(C(=O)O)=C(CSc3nnnn3C)CO[C@@H]21 (stereo partly specified)  0.0051% [at 18.6 µM]

In order of falling “fluorescence, % of fluorescent control” value:
1. FB(F)F  -0.0236% [at 95.7 µM]
2. CC(C)(N)C#N  -1.2% [at 95.7 µM]
